# Results filed as inconclusive are left out. Entries that show only a call come without a potency. Activity calls are given as the source filed them. Calls come from the whole dose curve; as a rule, active = well fitted inhibition curve with a large enough effect; inconclusive = small, poorly fitted or top-dose-only effect; inactive = flat fitted curve, though single readings scatter.
# Test system: GB4
# Assay: qHTS profiling for inhibitors of Plasmodium falciparum proliferation (AID 504749); note: nearly all actives have a fitted effect of over 60% in size
# Details: P. falciparum in erythrocytes, SYBR Green DNA, 72 h; series mostly up to 28.7 µM
# Method in brief: (§1)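 Fluorescence of SYBR Green-bound parasite DNA, read at 485/535 nm, served as the growth measure. Infected erythrocytes were cultured with compound 72 h; artemisinin (0.29 uM) and DMSO wells defined the normalization range.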
# Potency is the fitted concentration of half-maximal effect.
row,SMILES,Potency
1,C[C@@H]1CN(c2c(F)c(F)c3c(=O)c(C(=O)O)cn(C4CC4)c3c2F)C[C@H](C)N1,inactive
2,Cc1cc(N)c2ccccc2[n+]1CCCCCCCCCC[n+]1c(C)cc(N)c2ccccc21,144 nM (active)
3,O=C(O)[C@@H]1CSCN1,inactive
4,Nc1ccc(S(=O)(=O)Nc2nccs2)cc1,inactive

# Test system: HB3
# Assay: as above
# Details: P. falciparum in erythrocytes, SYBR Green DNA, 72 h; series mostly up to 28.7 µM
# Method in brief: as §1
row,SMILES,Potency
1,CCCCN1CCCC[C@H]1C(=O)Nc1c(C)cccc1C,inactive
2,C[C@@H]1CN(c2c(F)c(F)c3c(=O)c(C(=O)O)cn(C4CC4)c3c2F)C[C@H](C)N1,inactive
3,Cc1cc(N)c2ccccc2[n+]1CCCCCCCCCC[n+]1c(C)cc(N)c2ccccc21,794 nM (active)
4,O=C(O)[C@@H]1CSCN1,inactive
5,Nc1ccc(S(=O)(=O)Nc2nccs2)cc1,inactive

# Test system: ICS
# Assay: as above
# Details: P. falciparum in erythrocytes, SYBR Green DNA, 72 h; series mostly up to 28.7 µM
# Method in brief: as §1
row,SMILES,Potency
1,CCCCN1CCCC[C@H]1C(=O)Nc1c(C)cccc1C,inactive
2,C[C@@H]1CN(c2c(F)c(F)c3c(=O)c(C(=O)O)cn(C4CC4)c3c2F)C[C@H](C)N1,inactive
3,Cc1cc(N)c2ccccc2[n+]1CCCCCCCCCC[n+]1c(C)cc(N)c2ccccc21,100 nM (active)
4,O=C(O)[C@@H]1CSCN1,inactive
5,Nc1ccc(S(=O)(=O)Nc2nccs2)cc1,inactive

# Test system: JCK
# Assay: as above
# Details: P. falciparum in erythrocytes, SYBR Green DNA, 72 h; series mostly up to 28.7 µM
# Method in brief: as §1
row,SMILES,Potency
1,CCCCN1CCCC[C@H]1C(=O)Nc1c(C)cccc1C,inactive
2,C[C@@H]1CN(c2c(F)c(F)c3c(=O)c(C(=O)O)cn(C4CC4)c3c2F)C[C@H](C)N1,inactive
3,Cc1cc(N)c2ccccc2[n+]1CCCCCCCCCC[n+]1c(C)cc(N)c2ccccc21,1120 nM (active)
4,O=C(O)[C@@H]1CSCN1,inactive
5,Nc1ccc(S(=O)(=O)Nc2nccs2)cc1,inactive

# Test system: N140
# Assay: as above
# Details: P. falciparum in erythrocytes, SYBR Green DNA, 72 h; series mostly up to 28.7 µM
# Method in brief: as §1
row,SMILES,Potency
1,CCCCN1CCCC[C@H]1C(=O)Nc1c(C)cccc1C,inactive
2,C[C@@H]1CN(c2c(F)c(F)c3c(=O)c(C(=O)O)cn(C4CC4)c3c2F)C[C@H](C)N1,inactive
3,Cc1cc(N)c2ccccc2[n+]1CCCCCCCCCC[n+]1c(C)cc(N)c2ccccc21,251 nM (active)
4,O=C(O)[C@@H]1CSCN1,inactive
5,Nc1ccc(S(=O)(=O)Nc2nccs2)cc1,inactive

# Test system: P93_24
# Assay: as above
# Details: P. falciparum in erythrocytes, SYBR Green DNA, 72 h; series mostly up to 28.7 µM
# Method in brief: as §1
row,SMILES,Potency
1,CCCCN1CCCC[C@H]1C(=O)Nc1c(C)cccc1C,inactive
2,C[C@@H]1CN(c2c(F)c(F)c3c(=O)c(C(=O)O)cn(C4CC4)c3c2F)C[C@H](C)N1,inactive
3,Cc1cc(N)c2ccccc2[n+]1CCCCCCCCCC[n+]1c(C)cc(N)c2ccccc21,70.8 nM (active)
4,O=C(O)[C@@H]1CSCN1,inactive
5,Nc1ccc(S(=O)(=O)Nc2nccs2)cc1,inactive

# Test system: P94_40
# Assay: as above
# Details: P. falciparum in erythrocytes, SYBR Green DNA, 72 h; series mostly up to 28.7 µM
# Method in brief: as §1
row,SMILES,Potency
1,CCCCN1CCCC[C@H]1C(=O)Nc1c(C)cccc1C,inactive
2,C[C@@H]1CN(c2c(F)c(F)c3c(=O)c(C(=O)O)cn(C4CC4)c3c2F)C[C@H](C)N1,inactive
3,Cc1cc(N)c2ccccc2[n+]1CCCCCCCCCC[n+]1c(C)cc(N)c2ccccc21,7080 nM (active)
4,O=C(O)[C@@H]1CSCN1,inactive
5,Nc1ccc(S(=O)(=O)Nc2nccs2)cc1,inactive

# Test system: PAD
# Assay: as above
# Details: P. falciparum in erythrocytes, SYBR Green DNA, 72 h; series mostly up to 28.7 µM
# Method in brief: as §1
row,SMILES,Potency
1,CCCCN1CCCC[C@H]1C(=O)Nc1c(C)cccc1C,inactive
2,C[C@@H]1CN(c2c(F)c(F)c3c(=O)c(C(=O)O)cn(C4CC4)c3c2F)C[C@H](C)N1,inactive
3,Cc1cc(N)c2ccccc2[n+]1CCCCCCCCCC[n+]1c(C)cc(N)c2ccccc21,2240 nM (active)
4,O=C(O)[C@@H]1CSCN1,inactive
5,Nc1ccc(S(=O)(=O)Nc2nccs2)cc1,inactive

# Test system: PC15
# Assay: as above
# Details: P. falciparum in erythrocytes, SYBR Green DNA, 72 h; series mostly up to 28.7 µM
# Method in brief: as §1
row,SMILES,Potency
1,CCCCN1CCCC[C@H]1C(=O)Nc1c(C)cccc1C,inactive
2,C[C@@H]1CN(c2c(F)c(F)c3c(=O)c(C(=O)O)cn(C4CC4)c3c2F)C[C@H](C)N1,inactive
3,Cc1cc(N)c2ccccc2[n+]1CCCCCCCCCC[n+]1c(C)cc(N)c2ccccc21,282 nM (active)
4,O=C(O)[C@@H]1CSCN1,inactive
5,Nc1ccc(S(=O)(=O)Nc2nccs2)cc1,inactive

# Test system: PC26
# Assay: as above
# Details: P. falciparum in erythrocytes, SYBR Green DNA, 72 h; series mostly up to 28.7 µM
# Method in brief: as §1
row,SMILES,Potency
1,CCCCN1CCCC[C@H]1C(=O)Nc1c(C)cccc1C,inactive
2,C[C@@H]1CN(c2c(F)c(F)c3c(=O)c(C(=O)O)cn(C4CC4)c3c2F)C[C@H](C)N1,inactive
3,Cc1cc(N)c2ccccc2[n+]1CCCCCCCCCC[n+]1c(C)cc(N)c2ccccc21,510 nM (active)
4,O=C(O)[C@@H]1CSCN1,inactive
5,Nc1ccc(S(=O)(=O)Nc2nccs2)cc1,inactive

# Test system: PC49
# Assay: as above
# Details: P. falciparum in erythrocytes, SYBR Green DNA, 72 h; series mostly up to 28.7 µM
# Method in brief: as §1
row,SMILES,Potency
1,CCCCN1CCCC[C@H]1C(=O)Nc1c(C)cccc1C,inactive
2,C[C@@H]1CN(c2c(F)c(F)c3c(=O)c(C(=O)O)cn(C4CC4)c3c2F)C[C@H](C)N1,inactive
3,Cc1cc(N)c2ccccc2[n+]1CCCCCCCCCC[n+]1c(C)cc(N)c2ccccc21,126 nM (active)
4,O=C(O)[C@@H]1CSCN1,inactive
5,Nc1ccc(S(=O)(=O)Nc2nccs2)cc1,inactive

# Test system: SC27B
# Assay: as above
# Details: P. falciparum in erythrocytes, SYBR Green DNA, 72 h; series mostly up to 28.7 µM
# Method in brief: as §1
row,SMILES,Potency
1,CCCCN1CCCC[C@H]1C(=O)Nc1c(C)cccc1C,inactive
2,C[C@@H]1CN(c2c(F)c(F)c3c(=O)c(C(=O)O)cn(C4CC4)c3c2F)C[C@H](C)N1,inactive
3,Cc1cc(N)c2ccccc2[n+]1CCCCCCCCCC[n+]1c(C)cc(N)c2ccccc21,0.0316 nM (active)
4,O=C(O)[C@@H]1CSCN1,inactive
5,Nc1ccc(S(=O)(=O)Nc2nccs2)cc1,inactive
